Screening data as filed in PubChem.
VP16 counter = counter-screen for ROR gamma inhibitors: Gal4-VP16 reporter; 3.5% of 310,000 active; Drosophila S2 Gal4-VP16 UAS-luciferase, luminescence, 20 h; Potency, µM (series often up to 53.6 µM), actives largely listed as inhibitors;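 note: Gal4-VP16 expression switched on by copper sulfate through the metallothionein promoter; nearly all actives have a fitted effect of over 50% in size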
ELG1 DNA repair = blocks ELG1-dependent DNA repair in HEK293T cells; Potency, µM (doses to about 46.1 µM), actives largely listed as inhibitors; HEK293T ELG1-luciferase reporter, luminescence, 16 h; DNA damage induced by 5-fluorouridine; AID 504467; 2.3% of 330,000 active; note: nearly all actives have a fitted effect of over 55% in size
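Reporter activity after DNA damage by 5-fluorouridine is monitored. Compound-treated cells incubate 16 hr at 37 °C, then ONE-Glo is added for 30 min before luminescence reading.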
MCF10A rerep = DNA re-replication induction in MCF 10a cells; 2.9% of 350,000 active; Potency, µM (highest dose often 46.1 µM), usual class: activators; MCF 10A DNA re-replication, Hoechst nuclear intensity, 48 h; AID 624296; note: nearly all actives have a fitted effect of over 50% in size
RORg inh = ROR gamma (mouse) transcription inhibition. 5.4% of 310,000 active. Potency, µM (doses to about 53.6 µM), actives largely listed as inhibitors. AID 2551. Drosophila S2 Gal4-RORgamma UAS-luciferase reporter, 20 h; note: nearly all actives have a fitted effect of over 60% in size
Target sequence (P51450 whole entry, looked up, the tested form may be a part): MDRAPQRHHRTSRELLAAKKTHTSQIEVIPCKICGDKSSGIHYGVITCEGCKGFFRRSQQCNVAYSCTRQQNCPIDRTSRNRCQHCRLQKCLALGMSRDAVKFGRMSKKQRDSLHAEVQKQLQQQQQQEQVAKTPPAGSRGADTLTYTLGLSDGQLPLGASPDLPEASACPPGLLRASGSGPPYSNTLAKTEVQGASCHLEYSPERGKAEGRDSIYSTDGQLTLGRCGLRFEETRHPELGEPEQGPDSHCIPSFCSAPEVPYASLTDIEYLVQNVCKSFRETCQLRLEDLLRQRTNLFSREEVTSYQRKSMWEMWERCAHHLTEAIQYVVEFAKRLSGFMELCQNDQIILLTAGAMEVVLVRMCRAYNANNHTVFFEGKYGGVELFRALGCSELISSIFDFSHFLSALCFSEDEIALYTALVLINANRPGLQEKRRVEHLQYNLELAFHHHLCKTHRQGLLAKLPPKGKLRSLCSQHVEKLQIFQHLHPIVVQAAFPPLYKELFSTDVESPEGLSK
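Luciferase reporter read in Schneider cells carrying Gal4-RORγ (mouse) and UAS-Photinus luciferase; cells given compound 1 h before 700 uM copper sulfate induction, then incubated 20 h at ambient temperature.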
SW480 rerep = DNA re-replication induction in SW480 cells; SW480 DNA re-replication, Hoechst DNA content imaging, 48 h; Potency, µM (titrated, usually from 46.1 µM), actives largely listed as activators; 1.8% of 340,000 active; note: nearly all actives have a fitted effect of over 55% in size
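SW480 cells exposed to compounds for 48 hr at 37 C, 5% CO2, then Hoechst-stained 40 min. Nuclear DNA content imaged by fluorescence scanning (405 nm excitation, 500-530 nm emission); re-replication scored as increased high-intensity nuclei.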
Each line names hits and unclear results; the compound was inactive in the other large screens. Compounds with a hit are over-represented: about 10% of the library has one in this group of screens. Calls come from the whole dose curve; as a rule, active = well fitted curve in the direction sought with a large enough effect; inconclusive = small, poorly fitted or top-dose-only effect, or another doubt; inactive = no such curve, though single readings can be large; an effect the other way counts as inactive or inconclusive.

Cc1ccnc(N2CCC(C(=O)Nc3ccc4c(c3)OCCO4)CC2)n1	MCF10A rerep inconclusive
O=S(=O)(NC1CCCCC1)c1ccc(Cl)s1	VP16 counter inconclusive, MCF10A rerep 20.6µM, RORg inh inconclusive, SW480 rerep inconclusive
O=C(CCc1ccc(O)c(O)c1)NNC(=S)Nc1ccc(Br)cc1Cl	VP16 counter inconclusive, RORg inh 11µM
Cc1noc(C)c1S(=O)(=O)N(Cc1ccccc1)C(C)C	none
Cc1nn(Cc2n[nH]c(=S)n2Cc2ccccc2)c(C)c1Cl	VP16 counter 20µM, ELG1 DNA repair inconclusive, RORg inh 5.62µM
O=C(Nc1cccc(S(=O)(=O)NCc2ccco2)c1)c1cc(-c2ccc(F)cc2)nc2ccccc12	ELG1 DNA repair 15µM, RORg inh inconclusive, SW480 rerep inconclusive
Oc1ccccc1-c1n[nH]c(=S)n1Cc1ccco1	none
COC(=O)c1ccc(/C=C2\Oc3ccccc3NC2=O)cc1	ELG1 DNA repair inconclusive, MCF10A rerep 6.5µM, SW480 rerep inconclusive
CC(=O)C1=C(C)NC(SCC(=O)c2ccccc2)=C(C#N)C1c1ccco1 (centres undefined)	VP16 counter inconclusive, ELG1 DNA repair inconclusive (no result: MCF10A rerep, SW480 rerep)
O=C(Nc1nccs1)c1cc(-c2ccccc2)nc2ccccc12	VP16 counter inconclusive, ELG1 DNA repair inconclusive, MCF10A rerep inconclusive, RORg inh 11.2µM
Cc1c(NC(=O)c2cccc(NS(C)(=O)=O)c2)c(=O)n(-c2ccccc2)n1C	ELG1 DNA repair inconclusive
N=c1c(S(=O)(=O)c2ccc(Cl)cc2)cc2c(=O)n3ccccc3nc2n1Cc1ccco1	MCF10A rerep inconclusive, SW480 rerep 5.2µM
CO[C@H]1COC(=O)[C@H](C)COC(=O)[C@@H](Cc2ccccc2)NC(=O)C/C=C\[C@H]1C	none (no result: ELG1 DNA repair, MCF10A rerep, SW480 rerep)
COc1ccc(-n2c(=O)c(C)nc3cncnc32)cc1	none (no result: ELG1 DNA repair, MCF10A rerep, SW480 rerep)
COc1cccc(/C=N/NC(=O)c2cc(-c3cccn3C)n[nH]2)c1O	VP16 counter 2.82µM, ELG1 DNA repair inconclusive, RORg inh 1µM, SW480 rerep inconclusive
Cc1cccc(-n2c(O)c(C=Nc3ccccc3O)c3ccccc3c2=O)n1	ELG1 DNA repair 23.1µM
COc1ccccc1CCCNC(=O)C1CCC(=O)N(Cc2ccccc2F)C1 (centres undefined)	ELG1 DNA repair inconclusive
Cc1cccc(N2CCN(C(=O)c3cc(S(=O)(=O)N4CCCC4)cn3C)CC2)c1C	MCF10A rerep 8.2µM, SW480 rerep 15µM
CCC(CC)NC(=O)CCCSc1nc2ccccc2[nH]1	none
COc1ccc(N2CC(C(=O)OC(C)C(=O)c3ccccc3)CC2=O)cc1 (centres undefined)	none
CC(NC(=O)c1cc(-c2ccncc2)nc2ccc(Br)cc12)C1CCCO1 (centres undefined)	none
COc1ccc(CN2CCN(C(=O)c3ccc4nc(N5CCOCC5)sc4c3)CC2)c(OC)c1OC	ELG1 DNA repair 21µM
O=S(=O)(NCCOc1ccccc1F)c1ccc(Cl)cc1F	none (no result: VP16 counter, RORg inh)
Cc1ccccc1-n1c(SCC(=O)N/N=C/c2c(C)nn(-c3ccccc3)c2C)nc2ccccc2c1=O	ELG1 DNA repair inconclusive, MCF10A rerep inconclusive
Cc1c(Cl)cccc1-c1ccc(C(=O)N2CCN(c3ccc([N+](=O)[O-])cc3)CC2)o1	ELG1 DNA repair 16µM, RORg inh inconclusive
CCCOc1ccc(C(=O)NNC(=S)NC(=O)c2cc(-c3ccc(Cl)cc3)nc3ccccc23)cc1	VP16 counter inconclusive, MCF10A rerep inconclusive, RORg inh 0.11µM
O=C(N=Nc1c(O)n(Cc2ccccc2)c2ccccc12)c1cc2ccccc2cc1O	ELG1 DNA repair inconclusive, MCF10A rerep 10µM, RORg inh inconclusive, SW480 rerep inconclusive
